For part of these data: Entries with a potency or affinity are not part of this list.

Percent Effect data for nine molecules are collected here from ChEMBL document CHEMBL3988442, “University of Dundee, Small-Polar-MMV Screening Library” (2021).

Common to all, as to set-up: scale not given: direction of the effect not stated beside the values
Assay [1] concerns the target Protein translocase subunit SecA (Escherichia coli (strain K12)) (UniProt P10408). Description: Assay to Identify E. coli SecA ATPase Inhibitors. In kind it is functional. The following applies: 30 µM.
Assay [2] addresses T1, Ubiquitin-activating enzyme e1, putative (Leishmania donovani (strain BPK282A1)) (UniProt E9BSI1).
T1 sequence (whole entry): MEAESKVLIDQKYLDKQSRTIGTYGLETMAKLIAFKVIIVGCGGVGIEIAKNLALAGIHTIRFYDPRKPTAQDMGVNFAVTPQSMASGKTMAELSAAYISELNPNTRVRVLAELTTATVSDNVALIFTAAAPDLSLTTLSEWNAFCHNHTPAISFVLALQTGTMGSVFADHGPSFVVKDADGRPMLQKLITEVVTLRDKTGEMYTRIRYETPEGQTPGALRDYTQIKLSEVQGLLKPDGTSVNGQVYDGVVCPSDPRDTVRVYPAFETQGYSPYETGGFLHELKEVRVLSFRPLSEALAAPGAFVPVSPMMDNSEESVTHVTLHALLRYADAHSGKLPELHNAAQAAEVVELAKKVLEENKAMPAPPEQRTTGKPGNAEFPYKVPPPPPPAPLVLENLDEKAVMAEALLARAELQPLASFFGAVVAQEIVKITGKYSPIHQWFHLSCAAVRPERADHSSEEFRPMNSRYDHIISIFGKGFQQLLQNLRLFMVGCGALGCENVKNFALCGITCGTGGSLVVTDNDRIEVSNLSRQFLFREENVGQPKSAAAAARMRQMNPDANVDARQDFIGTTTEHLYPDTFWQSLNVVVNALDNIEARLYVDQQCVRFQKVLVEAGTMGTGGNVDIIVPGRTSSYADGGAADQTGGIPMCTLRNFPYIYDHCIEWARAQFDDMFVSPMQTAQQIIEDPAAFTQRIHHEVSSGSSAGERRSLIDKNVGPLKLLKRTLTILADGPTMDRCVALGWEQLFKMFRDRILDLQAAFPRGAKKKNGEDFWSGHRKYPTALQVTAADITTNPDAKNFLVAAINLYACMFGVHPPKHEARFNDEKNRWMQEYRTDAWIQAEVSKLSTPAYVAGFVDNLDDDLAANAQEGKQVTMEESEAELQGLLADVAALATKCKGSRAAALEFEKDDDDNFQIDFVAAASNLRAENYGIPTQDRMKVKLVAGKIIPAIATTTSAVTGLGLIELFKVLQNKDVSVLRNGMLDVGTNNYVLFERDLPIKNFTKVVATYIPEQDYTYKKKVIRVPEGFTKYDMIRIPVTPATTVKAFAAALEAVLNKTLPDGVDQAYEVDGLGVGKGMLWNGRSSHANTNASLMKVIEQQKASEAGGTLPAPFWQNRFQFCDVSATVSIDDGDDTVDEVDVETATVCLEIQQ
Briefly: Leishmania donovani Ubiquitin Activating Enzyme (LdE1). In kind it is functional. The following applies: 30 µM.

For assay [3], the target named is AMP-activated protein kinase, AMPK (Homo sapiens) (UniProt P54646+O43741+P54619+Q9UGJ0+Q9Y478+Q13131+Q9UGI9). Description: AMP-dependent Kinase enzyme assay. An in vitro enzyme assay that detects ADP turnover that is directly proportional to AMPK activity. This uses naive AMPK that is activated during the assay with MK-8722. Type of assay: functional. The settings on record: 30 µM.

In assay [4] the target is Sialic acid-binding Ig-like lectin 9 (Homo sapiens) (UniProt Q9Y336). Description: Hs-Siglec9 ALPHAscreen SOP 20170721. The following applies: 10 µM. (Bead proximity is the source of the signal in Alpha formats.)
Sialic acid-binding Ig-like lectin 9 (Homo sapiens), sequence (Q9Y336 whole entry): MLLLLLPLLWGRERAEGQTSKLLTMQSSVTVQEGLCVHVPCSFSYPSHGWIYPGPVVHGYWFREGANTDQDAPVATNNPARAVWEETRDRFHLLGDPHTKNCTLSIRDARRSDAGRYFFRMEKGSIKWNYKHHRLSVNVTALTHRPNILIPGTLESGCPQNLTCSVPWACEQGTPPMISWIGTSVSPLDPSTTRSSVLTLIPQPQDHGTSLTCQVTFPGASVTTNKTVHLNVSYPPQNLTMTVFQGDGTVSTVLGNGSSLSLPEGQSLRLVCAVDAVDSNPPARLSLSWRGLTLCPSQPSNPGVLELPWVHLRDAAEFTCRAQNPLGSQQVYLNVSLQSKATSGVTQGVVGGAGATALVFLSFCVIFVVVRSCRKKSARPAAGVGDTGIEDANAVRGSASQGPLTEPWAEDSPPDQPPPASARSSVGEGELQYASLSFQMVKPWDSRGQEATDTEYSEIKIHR
In a further assay the test system is Trypanosoma cruzi. Briefly: Trypanosoma cruzi phosphomannomutase and mannose-1-phosphate guanylyltransferase assay. Type of assay: functional. The settings on record: 10 µM.
For assay [5], the target named is T2, Arginase-2, mitochondrial (Homo sapiens) (UniProt P78540).
T2 sequence (whole entry): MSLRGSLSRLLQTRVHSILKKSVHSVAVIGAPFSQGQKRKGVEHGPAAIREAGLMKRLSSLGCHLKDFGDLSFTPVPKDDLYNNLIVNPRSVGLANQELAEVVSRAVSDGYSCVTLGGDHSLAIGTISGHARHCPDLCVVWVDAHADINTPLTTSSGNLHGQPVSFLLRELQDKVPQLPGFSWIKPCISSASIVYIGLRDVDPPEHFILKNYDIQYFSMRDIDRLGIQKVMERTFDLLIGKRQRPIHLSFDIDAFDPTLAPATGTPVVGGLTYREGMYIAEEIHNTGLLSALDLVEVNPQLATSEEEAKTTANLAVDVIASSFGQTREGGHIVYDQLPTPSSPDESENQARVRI
Description: in vitro enzyme assay to detect the production of urea directly proportional to the activity of Arginase II. Further: in the data most compounds retested in dose-response had high values. Type of assay: functional. The settings on record: 33.3 µM.

Assay [6] concerns the target T3, Proteasome subunit beta (Trypanosoma cruzi) (UniProt O96673).
T3 sequence (whole entry): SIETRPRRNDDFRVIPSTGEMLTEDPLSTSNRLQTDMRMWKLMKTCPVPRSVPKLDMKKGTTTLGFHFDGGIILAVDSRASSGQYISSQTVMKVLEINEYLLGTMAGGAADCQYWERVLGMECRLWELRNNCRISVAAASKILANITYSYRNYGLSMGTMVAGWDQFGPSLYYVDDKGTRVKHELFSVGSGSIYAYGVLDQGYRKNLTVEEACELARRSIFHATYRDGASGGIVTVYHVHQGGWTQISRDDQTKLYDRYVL
Briefly: Trypanosoma cruzi proteasome chymotrypsin-like activity (TcProtChymo) assay. Further: in the data most compounds retested in dose-response had high values. In kind it is functional. The settings on record: 9.37 µM.

Another assay is filed under the species Homo sapiens. Briefly: To identify inhibition of the IFN signalling (Jak-Stat) pathway via expression of an eGFP reporter gene under the control of an IFN-stimulated response element (ISRE) containing MxA promoter. Type of assay: functional. The settings on record: 30 µM. On the technique in general: In a reporter assay the amount or activity of a reporter protein is the signal.

In assay [7] the target is T4, Tyrosyl-tRNA synthetase, putative (Trypanosoma cruzi (strain CL Brener)) (UniProt Q4DSP6).
T4 sequence (whole entry): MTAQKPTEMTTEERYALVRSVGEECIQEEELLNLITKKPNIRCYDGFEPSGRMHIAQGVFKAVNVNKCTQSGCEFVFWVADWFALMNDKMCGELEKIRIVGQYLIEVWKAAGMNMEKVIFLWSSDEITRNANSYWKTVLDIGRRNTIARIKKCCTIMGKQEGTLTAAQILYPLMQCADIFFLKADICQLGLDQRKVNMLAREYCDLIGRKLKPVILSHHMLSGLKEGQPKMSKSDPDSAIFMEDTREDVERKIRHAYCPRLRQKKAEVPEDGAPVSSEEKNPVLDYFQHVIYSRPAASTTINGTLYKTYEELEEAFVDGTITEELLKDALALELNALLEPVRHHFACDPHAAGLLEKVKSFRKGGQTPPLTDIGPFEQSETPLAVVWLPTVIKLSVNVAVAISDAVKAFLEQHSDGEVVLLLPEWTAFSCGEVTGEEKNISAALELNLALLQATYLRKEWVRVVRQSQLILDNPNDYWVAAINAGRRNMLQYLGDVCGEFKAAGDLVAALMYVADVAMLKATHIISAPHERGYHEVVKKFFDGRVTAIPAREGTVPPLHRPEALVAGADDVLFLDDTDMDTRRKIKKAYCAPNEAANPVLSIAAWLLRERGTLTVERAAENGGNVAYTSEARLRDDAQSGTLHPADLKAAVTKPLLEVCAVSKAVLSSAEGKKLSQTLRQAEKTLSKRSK
Briefly: Trypanosoma cruzi tyrosyl tRNA synthetase (TcYRS) _High Tyrosine SOP. Further: in the data most compounds retested in dose-response had high values. In kind it is functional. The following applies: 30 µM.

For assay [8], the target named is T4, Tyrosyl-tRNA synthetase, putative (Trypanosoma cruzi (strain CL Brener)). Description: Trypanosoma cruzi tyrosyl tRNA synthetase (TcYRS) SOP. Type of assay: functional. The following applies: 30 µM.
Assay [9] has as its target Chromo domain-containing protein 1 (Saccharomyces cerevisiae (strain ATCC 204508 / S288c) (Baker's yeast)) (UniProt P32657). Briefly: ScCHD-1 Enzyme Inhibition Assay. Further: in the data most compounds retested in dose-response had high values. In kind it is functional. The settings on record: 30 µM.

Protein translocase subunit SecA (Escherichia coli (strain K12)), sequence (P10408 whole entry): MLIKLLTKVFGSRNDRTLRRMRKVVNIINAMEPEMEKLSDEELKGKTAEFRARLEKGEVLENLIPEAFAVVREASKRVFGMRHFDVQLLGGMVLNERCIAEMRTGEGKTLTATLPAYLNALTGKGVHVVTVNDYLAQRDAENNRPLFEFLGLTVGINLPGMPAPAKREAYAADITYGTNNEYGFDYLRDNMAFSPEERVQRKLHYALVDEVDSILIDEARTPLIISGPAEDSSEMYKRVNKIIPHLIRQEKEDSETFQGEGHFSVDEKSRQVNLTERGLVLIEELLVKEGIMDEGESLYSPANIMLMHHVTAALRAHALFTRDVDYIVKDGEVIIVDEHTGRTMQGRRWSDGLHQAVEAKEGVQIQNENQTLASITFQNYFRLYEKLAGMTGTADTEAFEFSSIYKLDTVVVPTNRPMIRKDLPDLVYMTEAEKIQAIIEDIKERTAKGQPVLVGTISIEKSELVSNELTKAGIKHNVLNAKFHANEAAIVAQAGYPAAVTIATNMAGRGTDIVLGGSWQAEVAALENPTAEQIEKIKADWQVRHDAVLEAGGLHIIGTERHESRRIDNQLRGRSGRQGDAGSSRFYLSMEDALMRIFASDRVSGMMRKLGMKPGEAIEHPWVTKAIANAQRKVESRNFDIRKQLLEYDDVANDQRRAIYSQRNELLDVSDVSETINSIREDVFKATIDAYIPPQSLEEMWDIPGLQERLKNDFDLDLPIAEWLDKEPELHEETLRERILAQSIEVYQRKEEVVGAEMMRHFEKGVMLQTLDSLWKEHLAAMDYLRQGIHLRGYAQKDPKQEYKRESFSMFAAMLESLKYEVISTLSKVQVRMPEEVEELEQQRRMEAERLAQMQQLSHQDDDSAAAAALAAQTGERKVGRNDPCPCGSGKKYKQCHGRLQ
Chromo domain-containing protein 1 (Saccharomyces cerevisiae (strain ATCC 204508 / S288c) (Baker's yeast)), sequence (P32657 whole entry, the tested form may be a part): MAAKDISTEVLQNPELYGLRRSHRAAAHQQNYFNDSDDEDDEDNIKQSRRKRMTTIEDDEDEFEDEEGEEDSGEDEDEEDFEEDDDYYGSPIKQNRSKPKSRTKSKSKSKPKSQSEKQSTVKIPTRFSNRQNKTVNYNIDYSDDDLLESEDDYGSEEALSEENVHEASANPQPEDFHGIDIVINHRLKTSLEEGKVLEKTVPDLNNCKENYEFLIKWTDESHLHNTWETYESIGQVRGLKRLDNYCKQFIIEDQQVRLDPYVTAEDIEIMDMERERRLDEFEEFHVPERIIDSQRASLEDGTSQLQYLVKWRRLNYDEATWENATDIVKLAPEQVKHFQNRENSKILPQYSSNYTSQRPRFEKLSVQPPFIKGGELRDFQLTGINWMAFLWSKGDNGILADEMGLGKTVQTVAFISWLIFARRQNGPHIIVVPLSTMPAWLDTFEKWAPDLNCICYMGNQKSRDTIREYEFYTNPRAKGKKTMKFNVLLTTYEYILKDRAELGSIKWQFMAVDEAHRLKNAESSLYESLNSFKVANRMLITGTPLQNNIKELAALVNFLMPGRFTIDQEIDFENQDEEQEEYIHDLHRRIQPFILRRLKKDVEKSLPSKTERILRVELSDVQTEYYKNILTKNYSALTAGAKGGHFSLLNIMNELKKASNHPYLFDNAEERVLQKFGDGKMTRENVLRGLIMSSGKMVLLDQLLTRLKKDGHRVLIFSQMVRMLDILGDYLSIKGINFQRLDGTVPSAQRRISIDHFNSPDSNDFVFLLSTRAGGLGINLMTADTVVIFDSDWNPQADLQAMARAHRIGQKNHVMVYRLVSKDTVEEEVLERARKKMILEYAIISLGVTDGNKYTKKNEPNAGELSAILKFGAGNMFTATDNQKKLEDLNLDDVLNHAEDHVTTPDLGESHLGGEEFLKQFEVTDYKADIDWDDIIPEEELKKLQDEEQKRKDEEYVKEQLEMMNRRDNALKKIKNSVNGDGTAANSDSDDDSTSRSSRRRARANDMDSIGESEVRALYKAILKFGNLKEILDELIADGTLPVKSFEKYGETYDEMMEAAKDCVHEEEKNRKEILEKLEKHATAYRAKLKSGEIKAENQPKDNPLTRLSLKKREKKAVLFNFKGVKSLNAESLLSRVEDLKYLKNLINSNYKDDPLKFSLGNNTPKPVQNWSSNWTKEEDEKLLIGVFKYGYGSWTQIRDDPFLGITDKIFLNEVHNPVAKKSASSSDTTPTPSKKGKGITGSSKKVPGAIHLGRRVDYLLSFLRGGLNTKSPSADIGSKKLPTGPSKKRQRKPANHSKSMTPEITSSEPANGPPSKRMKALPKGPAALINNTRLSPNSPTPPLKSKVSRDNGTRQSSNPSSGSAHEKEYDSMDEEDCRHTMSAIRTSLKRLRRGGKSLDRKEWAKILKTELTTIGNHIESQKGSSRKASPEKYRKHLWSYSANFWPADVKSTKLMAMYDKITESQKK

Consider `CC(C(=O)NCCOc1cccc(Cl)c1)n1cncn1` (centres undefined), for which the Percent Effect is -1.19% in [1]; 17.7% in [2]; -0.802% in [3]; -7.8% in assay [4]; 2.55% with Trypanosoma cruzi; 3.42% in assay [5]. The Percent Effect in [6] is 7.94%; in the assay filed under Homo sapiens, -10.4%; in assay [7] it was -2.46%; in assay [8], 13.9%; in [9], -5.29%.

On to `Cc1ccc2c(n1)N(C)CCN(C(=O)C1CC1)C2`, for which the Percent Effect in assay [1] is 1.38%; in assay [2] it was 8%; in [3] it was 0.651%; in assay [4], 2.31%; with Trypanosoma cruzi, -8.69%; in [5], -54.3%. For the same molecule, the Percent Effect in assay [6] was 7.69%; in the assay listed under Homo sapiens, 12.1%; in assay [7] it was 2.08%; in assay [8], 17.5%; in assay [9], -6.8%.

As to `CN(C)C(=O)N1CCc2c(CNc3ncccn3)cncc2C1`, the Percent Effect was -2.85% in assay [1]; 0% in assay [2]; -1% in assay [3]; 7.13% in assay [4]; 1.35% with Trypanosoma cruzi; -23.8% in assay [5]. The Percent Effect in assay [6] was 1.88%; in the assay filed under Homo sapiens it was -4.02%; in assay [7], 6.25%; in [8], 7.5%; in assay [9] it was -2.6%.

Turning to `O=C(Nc1cnccn1)[C@@H]1COC[C@H]2CN(C3CCCC3)C[C@H]21`, the Percent Effect was -8.34% in [1]; 13.5% in [2]; -5.42% in assay [3]; 16.7% in [4]; 3.91% with Trypanosoma cruzi; 3.33% in assay [5]. For the same molecule, the Percent Effect was 3.97% in assay [6]; -6.67% in the assay filed under Homo sapiens; 6.93% in assay [7]; 11% in assay [8]; -4.69% in assay [9].

On to `COCCN1C[C@H]2[C@@H](C1)N(Cc1ccc(C)o1)CC[C@H]2OC`, for which the Percent Effect is -2.85% in [1]; -30.1% in assay [2]; -5.66% in assay [3]; 7.25% in assay [4]; 6.94% in the assay on Trypanosoma cruzi; -3.19% in [5]. Also, the Percent Effect in assay [6] was 14.3%; in the assay filed under Homo sapiens, 0.524%; in assay [7], 8.33%; in assay [8], 6.17%; in [9], -11.5%.

For `NC(=O)c1csc(C(=O)N2CCCC(n3ccnc3)C2)c1` (centres undefined), the Percent Effect in assay [1] was -5.24%; in [2], 3.8%; in assay [3], 5.04%; in assay [4], 3%; in the assay with Trypanosoma cruzi, 2.56%; in assay [5], 1.5%. The Percent Effect in assay [6] was 7.72%; in the assay listed under Homo sapiens, -1.55%; in assay [7], 4.17%; in assay [8], 15.2%; in [9], -9.55%.

In the case of `O=C(NCCCNCC1CNc2ccnn2C1)c1ccccc1` (centres undefined), the Percent Effect in assay [1] was 0.663%; in assay [2], 2.7%; in [3], -9.29%; in assay [4] it was -3.11%; with Trypanosoma cruzi, 0.193%; in [5] it was 4.29%. Besides, the Percent Effect is 16.6% in assay [6]; 9.18% in the assay filed under Homo sapiens; 5.82% in assay [7]; 14.6% in assay [8]; -3.29% in [9].

Consider `CSC(C)C(=O)N1CCCN(Cc2cnn(C(C)C)c2)CC1` (centres undefined), for which the Percent Effect in assay [1] is 1.59%; in [2] it was 21.6%; in assay [3] it was -6.76%; in assay [4] it was -4.41%; with Trypanosoma cruzi, -10.3%; in [5], 2%. The Percent Effect in [6] is 19.1%; in the assay listed under Homo sapiens it was 7.04%; in assay [7], 8.37%; in assay [8], 11.1%; in [9], -4.54%.

Regarding `CC(C)c1n[nH]c(C2CN(C(=O)CCCn3cccn3)CCO2)n1` (centres undefined), the Percent Effect in assay [1] is 0.0152%; in [2], -6.94%; in assay [3], -4.76%; in assay [4] it was -7.03%; with Trypanosoma cruzi, -2.43%; in assay [5] it was 2.21%. The Percent Effect in assay [6] is 11.6%; in the assay filed under Homo sapiens, -1.34%; in assay [7], -1.05%; in [8] it was 0%; in [9], 0.954%.
